The nature of assay [1]: qHTS to identify inhibitors of the type 1 interferon - major histocompatibility complex class I in skeletal muscle: primary screen against the NCATS Mechanism Interrogation Plate v5.0 (MIPE) Libary (AID 1347411).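 For activity change, negative = inhibition: plate controls were vehicle for no effect and reference inhibitor for full effect.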 Note: nearly all actives have a fitted effect of over 65% in size. Note: potency is the fitted concentration of half-maximal effect. Summed up: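 Immortalized human myoblasts (C25cl48) with HiBit knocked into endogenous HLA-B*08:01 were stimulated with 4 ng/ml IFN-beta and given compounds in 11-point 1:3 titration from 46 uM. After 24 h at 37 C, lytic HiBiT luminescence was read.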
Background: Quantitative high-throughput screening tests each substance at several concentrations.

The nature of assay [2]: Primary qHTS for inhibitors of nuclear receptor binding SET domain protein 2 (NSD2) in an isogenic RCH-ACV NSD2 p.E1099K mutant (9B) (AID 1645876). For activity change, negative = viability loss: % is set by controls: 0 for no effect and ±100 for the full control effect. Note: nearly all actives have a fitted effect of over 70% in size. Note: potency is the fitted concentration of half-maximal effect.
Assay [3] can be described thus: Primary qHTS for inhibitors of nuclear receptor binding SET domain protein 2 (NSD2) in an RCH-ACV wild type WT cells (2C) (AID 1645877). For activity change, negative = cell killing: % is set by controls: 0 for no effect and ±100 for the full control effect. Note: nearly all actives have a fitted effect of over 70% in size. Note: potency is the fitted concentration of half-maximal effect.
The target in assay [4] is Glutathione peroxidase 1 (Homo sapiens) (UniProt P07203). Put plainly: Primary qHTS Assay for Inhibitors of Recombinant Selenoprotein Glutathione Peroxidase 1 (GPX1) (AID 1845191). Note: nearly all actives have a fitted effect of over 65% in size. Summed up:
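GR-coupled assay: compounds preincubated 30 min at room temperature with GPX1, then reaction started with CHP; final 10 nM GPX1, 1 mM GSH, 0.5 mM CHP, 0.5 mM NADPH, 100 nM GR, 0.01% BSA, pH 7.5 Tris buffer. NADPH fluorescence (340/450 nm) read at 0 and 15 min.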

Assay [5] concerns the target Phospholipid hydroperoxide glutathione peroxidase GPX4 (Homo sapiens) (UniProt P36969). Put plainly: Primary qHTS Assay for Inhibitors of Recombinant Selenoprotein Glutathione Peroxidase 4 (GPX4) (AID 1845192). For activity change, negative = inhibition: series mostly up to about 50 µM; % is set by controls: 0 for no effect and ±100 for the full control effect. Note: nearly all actives have a fitted effect of over 65% in size. As to conditions: outcome: dose series up to 50 µM unless noted. Summed up:
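GR-coupled assay: recombinant GPX4 preincubated 30 min with compound at room temperature; final 200 nM GPX4, 1 mM GSH, 0.5 mM cumene hydroperoxide, 0.5 mM NADPH, 100 nM GR, 0.01% BSA, pH 7.5 Tris. NADPH fluorescence (340/450 nm) read at 0 and 15 min.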

Assay [6] is described as follows: qHTS drug screen for cell cycle checkpoint inhibitors in PARPi-resistant BRCA-mutant ovarian cancer cell lines. (AID 1963452; calls by dose curve; note: potency is the fitted concentration of half-maximal effect). As to conditions: PEO1/OlaR viability, CellTiter-Glo luminescence, 96 h; for Z-AUC: stronger effect = lower value. Summed up: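 PEO1, PEO4 and PEO1/OlaR ovarian cancer cells, 600 per well, exposed 96 h at 37C to a dilution series. Viability read by CellTiter-Glo luminescence, normalized to DMSO and empty wells; activity summarized as Z-AUC.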

For assay [7], the target named is Tyrosine-protein kinase Yes (Homo sapiens) (UniProt P07947). Put plainly: qHTS for small molecule inhibitors of Yes1 kinase: Primary Screen (AID 686947).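 Note: plate controls were DMSO with enzyme for no effect and no-enzyme DMSO wells for full effect; nearly all actives have a fitted effect of over 60% in size.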 Summed up:
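Yes1 (4 nM) preincubated 20 min with compound, then 60 min room-temperature reaction with 0.1 mM ATP and 0.3 mg/mL poly(E4Y) in pH 7.5 Tris, 10 mM MgCl2. ADP measured by ADP-Glo luminescence, normalised to enzyme/no-enzyme controls.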

A short description of assay [8]: qHTS for small molecule inhibitors of Yes1 kinase: Counter Assay (AID 686950).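 Note: no kinase present so only ADP-Glo detection of a fixed ADP amount is tested; luminescence from ADP-Glo reporting ADP in a fixed ATP and ADP mixture; series mostly up to about 77 µM; 0% = DMSO wells with ATP plus ADP and -100% = ATP-only wells without ADP.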 Summed up:
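Enzyme-free detection counter-screen: compounds preincubated 20 min in buffer, then 0.08 mM ATP plus 0.02 mM ADP added for 60 min at room temperature; ADP-Glo luminescence. Buffer 50 mM Tris pH 7.5, 10 mM MgCl2, 150 mM NaCl; normalized to ATP+ADP and ATP-only controls.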

The mark [9] stands for this setting: measured here: PEO1 parental Z-AUC.

The values that follow come from PubChem BioAssay (NCATS).

SMILES strings stand for the structures. Results filed as inconclusive are left out. Calls of active or inactive are those of the source. Unless noted, calls come from the whole dose curve; as a rule, active = well fitted curve in the direction sought with a large enough effect; inconclusive = small, poorly fitted or top-dose-only effect, or another doubt; inactive = no such curve, though single readings can be large; an effect the other way counts as inactive or inconclusive. Where a SMILES comes first, the peptide text is derived from it. [ ]: non-standard residue; d: D form.

Sequence of Glutathione peroxidase 1 (Homo sapiens) (P07203 whole entry, looked up): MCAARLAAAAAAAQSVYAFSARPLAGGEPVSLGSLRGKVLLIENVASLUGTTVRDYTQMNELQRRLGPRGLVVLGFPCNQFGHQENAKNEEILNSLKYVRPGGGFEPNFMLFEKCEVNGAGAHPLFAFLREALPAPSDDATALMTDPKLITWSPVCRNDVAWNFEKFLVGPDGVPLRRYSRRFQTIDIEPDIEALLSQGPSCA
Sequence of Phospholipid hydroperoxide glutathione peroxidase GPX4 (Homo sapiens) (P36969 whole entry, looked up): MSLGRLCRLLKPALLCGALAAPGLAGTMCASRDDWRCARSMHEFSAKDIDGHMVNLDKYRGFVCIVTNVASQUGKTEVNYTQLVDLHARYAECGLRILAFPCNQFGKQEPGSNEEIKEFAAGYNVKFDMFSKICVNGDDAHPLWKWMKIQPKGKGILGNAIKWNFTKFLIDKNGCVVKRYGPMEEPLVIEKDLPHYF
Sequence of Tyrosine-protein kinase Yes (Homo sapiens) (P07947 whole entry, looked up): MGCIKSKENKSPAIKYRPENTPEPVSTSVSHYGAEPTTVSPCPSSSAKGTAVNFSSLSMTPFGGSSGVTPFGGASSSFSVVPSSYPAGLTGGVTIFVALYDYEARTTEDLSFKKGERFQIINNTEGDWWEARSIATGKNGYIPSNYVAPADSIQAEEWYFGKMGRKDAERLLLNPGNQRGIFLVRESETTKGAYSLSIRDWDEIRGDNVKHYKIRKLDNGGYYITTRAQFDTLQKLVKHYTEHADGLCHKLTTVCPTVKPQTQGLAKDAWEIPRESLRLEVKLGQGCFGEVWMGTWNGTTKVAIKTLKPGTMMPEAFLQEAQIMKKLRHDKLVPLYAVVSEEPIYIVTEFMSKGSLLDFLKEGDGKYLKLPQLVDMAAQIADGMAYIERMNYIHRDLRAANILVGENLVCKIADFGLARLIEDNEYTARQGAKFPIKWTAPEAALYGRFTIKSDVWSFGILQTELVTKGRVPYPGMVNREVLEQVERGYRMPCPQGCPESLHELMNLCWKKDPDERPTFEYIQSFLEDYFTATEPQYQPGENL

With `O=C(/C=C/N1C[C@H]2C[C@@H]1CN2c1ccccn1)c1ccccc1O`, the Potency entry in assay [1], in assay [2], in assay [3], in assay [4] and in assay [5] was “inactive” each time. Further, the results for the Z-AUC in assay [6], in assay [6] (setting [9]) and in assay [6] (measured here: PEO4 Z-AUC) were 1.02 (inactive), 0.925 and 0.836, respectively.

Turning to `COc1ccc(S(=O)(=O)N[C@@H](CNc2nc(C)nc(N3CCC(c4ccc5c(n4)NCCC5)CC3)c2C)C(=O)O)cc1`, the Potency entry in assay [1], in assay [2], in assay [3], in assay [4] and in assay [5] was “inactive” in each case. Further, the Potency in assay [6] is 61.6 nM (active). In addition, the Z-AUC in assay [6] (setting [9]) was -1.54; in assay [6] (measured here: PEO4 Z-AUC), -1.12.

On to `CC(C)C[C@@H]1NC(=O)[C@@H](C(C)C)NC(=O)[C@@H]2CCCN2C(=O)[C@@H](CC(=O)O)NC(=O)[C@@H](Cc2c[nH]c3ccccc23)NC1=O` (cyclo(L[dW][dD]P[dV])), for which the Potency entry in assay [1], in assay [2], in assay [3], in assay [4] and in assay [5] was “inactive” throughout. The figures for the Z-AUC in assay [6], in assay [6] (setting [9]) and in assay [6] (measured here: PEO4 Z-AUC) were -0.319 (inactive), 0.0618 and -0.23, respectively.

As to `CN(C)CCNC(=O)NC[C@H]1CC[C@@H]2[C@H](O1)c1cc(C(F)(F)F)ccc1N[C@H]2c1ccccc1`, the Potency result in assay [1], in assay [4] and in assay [5] was “inactive” throughout. The Potency in assay [2] was 263 nM (active); in assay [3], 417 nM (active). In addition, the Z-AUC in assay [6] was -0.264 (inactive); in assay [6] (setting [9]), -0.891; in assay [6] (measured here: PEO4 Z-AUC) it was -1.1.

On to `OC[C@H]1O[C@@H](S[C@@H]2O[C@H](CO)[C@H](O)[C@H](n3cc(-c4cccc(F)c4)nn3)[C@H]2O)[C@H](O)[C@@H](n2cc(-c3cccc(F)c3)nn2)[C@H]1O`, for which the Potency entry in assay [1], in assay [2], in assay [3], in assay [4] and in assay [5] was “inactive” throughout. In addition, the Z-AUC in assay [6] is -0.122 (inactive); in assay [6] (setting [9]) it was 0.00215; in assay [6] (measured here: PEO4 Z-AUC) it was 0.252.

Regarding `CN1CCN(C(=O)[C@H]2[C@@H](C(=O)O)[C@H]3CC[C@@H]2O3)CC1`, the figures for the activity change, negative = inhibition in assay [1] and in assay [5] were -7.67% [at 8.44 µM] (inactive) and 3.36% [at 9.73 µM] (inactive), respectively. Further, in assay [2], the activity change, negative = viability loss is 9.83% [at 9.23 µM] (inactive). In assay [3], the activity change, negative = cell killing is 4.4% [at 9.23 µM] (inactive). Further, the outcome in assay [4] was “inactive [at 9.52 µM]”. The Z-AUC was 0.39 (inactive) in assay [6], 0.568 in assay [6] (setting [9]) and 0.663 in assay [6] (measured here: PEO4 Z-AUC).

In the case of `CC1=NN(c2ccc(C(=O)O)cc2)C(=O)/C1=C/c1ccc(-c2cc(C)c(C)cc2[N+](=O)[O-])o1`, the Potency result in assay [1], in assay [2], in assay [3], in assay [4] and in assay [5] was “inactive” each time. The figures for the Z-AUC in assay [6], in assay [6] (setting [9]) and in assay [6] (measured here: PEO4 Z-AUC) were 0.0308 (inactive), 0.127 and -0.0936, respectively.

`COc1ccc(COc2ccc(Cc3cnc(N)nc3N)cc2OC)cc1`: the Potency entry in assay [7] was “inactive”. Further, in assay [8], the compound was classed as inactive.

For the compound `CC[C@@]1(O)C(=O)OCc2c1cc1n(c2=O)Cc2c-1nc1ccccc1c2CCNC(C)C`, the Potency in assay [6] was 17.4 nM (active).

Turning to `C/C=C1\NC(=O)[C@H]2CSSCC/C=C\[C@H](CC(=O)N[C@H](C(C)C)C(=O)N2)OC(=O)[C@H](C(C)C)NC1=O`, the Potency in assay [6] was 4.9 nM (active).

For `O=C(CCCCCCC(=O)N/N=C/c1ccc(N(c2ccccc2)c2ccccc2)cc1)NO`, the Potency in assay [1] is 18600 nM (active); in assay [2] it was 1180 nM (active); in assay [3] it was 1480 nM (active). The figures for the Z-AUC in assay [6], in assay [6] (setting [9]) and in assay [6] (measured here: PEO4 Z-AUC) were 1.09 (inactive), 0.912 and 0.729, respectively.

With `CC(C)(NS(=O)(=O)c1ccc2c(Cl)cnc(N=C(N)N)c2c1)C(=O)O`, the Potency result in assay [1], in assay [2] and in assay [3] was “inactive” throughout. Moreover, the Z-AUC in assay [6] was -0.917 (inactive); in assay [6] (setting [9]) it was 0.762; in assay [6] (measured here: PEO4 Z-AUC), 0.0928.
